# Assay results published in PubChem BioAssay AID1508601 (ICCB-Longwood Screening Facility, Harvard Medical School, 2020).
# The campaign covered roughly 5,700 compounds. About 85 (1%) were called active. Cut-off read from the data, not from the text of the source: active = p53-positive nuclei above about 36% (passing the limit was not always enough); inactive = the rest. For the sample, actives were picked, then their nearest neighbours and some compounds at random.
# Experiments:
# [1] = p53 stabilisation in HPV-positive human cells, imaging, p53-positive nuclei imaging, 24 h, 48 h (AID 1508601); settings: 24/48 h
# [2] = target: Cellular tumor antigen p53 (Homo sapiens) (UniProt P04637); assay: as above; settings: 24/48 h, stronger effect = higher value
# Cellular tumor antigen p53 (Homo sapiens), sequence (P04637 whole entry, looked up): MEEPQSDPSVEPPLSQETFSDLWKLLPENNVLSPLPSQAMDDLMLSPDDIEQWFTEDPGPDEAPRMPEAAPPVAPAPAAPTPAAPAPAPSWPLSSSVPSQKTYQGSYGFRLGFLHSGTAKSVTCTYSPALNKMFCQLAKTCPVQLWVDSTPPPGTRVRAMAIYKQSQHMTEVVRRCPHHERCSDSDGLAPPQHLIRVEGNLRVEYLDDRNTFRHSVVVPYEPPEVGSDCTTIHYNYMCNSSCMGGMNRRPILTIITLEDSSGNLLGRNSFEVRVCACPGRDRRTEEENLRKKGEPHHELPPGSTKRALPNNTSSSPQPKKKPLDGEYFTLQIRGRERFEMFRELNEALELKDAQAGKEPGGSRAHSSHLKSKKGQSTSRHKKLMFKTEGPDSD
# [3] = measured here: cell number at 24 h, concentration not given here
# [4] = measured here: cell number at 48 h, concentration not given here
# [5] = measured here: p53 positive nuclei at 24 h, concentration not given here
# [6] = measured here: cell number at 24 h, Library stock concentration: 46 uM
# [7] = measured here: cell number at 24 h, Library stock concentration: 278 uM
# [8] = measured here: cell number at 24 h, Library stock concentration: 1.67 mM
# [9] = measured here: cell number at 24 h, Library stock concentration: 10 mM
# [10] = measured here: cell number at 48 h, Library stock concentration: 46 uM
# [11] = measured here: cell number at 48 h, Library stock concentration: 278 uM
# [12] = measured here: cell number at 48 h, Library stock concentration: 1.67 mM
# [13] = measured here: cell number at 48 h, Library stock concentration: 10 mM
# [14] = Library stock concentration: 46 uM
# [15] = Library stock concentration: 278 uM
# [16] = Library stock concentration: 1.67 mM
# [17] = Library stock concentration: 10 mM
# [18] = measured here: p53 positive nuclei at 24 h, Library stock concentration: 46 uM
# [19] = measured here: p53 positive nuclei at 24 h, Library stock concentration: 278 uM
# [20] = measured here: p53 positive nuclei at 24 h, Library stock concentration: 1.67 mM
# [21] = measured here: p53 positive nuclei at 24 h, Library stock concentration: 10 mM
# [22] = measured here: cell number at 24 h, Library stock concentration: 80 uM
# [23] = measured here: cell number at 24 h, Library stock concentration: 400 uM
# [24] = measured here: cell number at 24 h, Library stock concentration: 2 mM
# [25] = measured here: cell number at 48 h, Library stock concentration: 80 uM
# [26] = measured here: cell number at 48 h, Library stock concentration: 400 uM
# [27] = measured here: cell number at 48 h, Library stock concentration: 2 mM
# [28] = Library stock concentration: 80 uM
# [29] = Library stock concentration: 400 uM
# [30] = Library stock concentration: 2 mM
# [31] = measured here: p53 positive nuclei at 24 h, Library stock concentration: 80 uM
# [32] = measured here: p53 positive nuclei at 24 h, Library stock concentration: 400 uM
# [33] = measured here: p53 positive nuclei at 24 h, Library stock concentration: 2 mM
# [34] = measured here: cell number at 24 h, Library stock concentration: 3.33 mM
# [35] = measured here: cell number at 48 h, Library stock concentration: 3.33 mM
# [36] = Library stock concentration: 3.33 mM
# [37] = measured here: p53 positive nuclei at 24 h, Library stock concentration: 3.33 mM
structure (smiles),measurement,setting,value
Cc1nn(C)c(C)c1-c1ccnc(NCC(C)Oc2cccnc2)n1 (centres undefined),"nuclei count, normalised",[1]; [3],103%
same,"nuclei count, normalised",[1]; [4],101%
same,"p53-positive nuclei, normalised",[2]; concentration not given here,-0.151% (inactive)
same,"p53-positive nuclei, normalised",[2]; [5],-0.079%
COc1cc(-c2cccc(C)c2C)nc(N)n1,"nuclei count, normalised",[1]; [3],87.1%
same,"nuclei count, normalised",[1]; [4],74.8%
same,"p53-positive nuclei, normalised",[2]; concentration not given here,0.587% (inactive)
same,"p53-positive nuclei, normalised",[2]; [5],0.226%
CN(CC1COc2ccccc2O1)C(=O)Nc1nncs1 (centres undefined),"nuclei count, normalised",[1]; [3],103%
same,"nuclei count, normalised",[1]; [4],104%
same,"p53-positive nuclei, normalised",[2]; concentration not given here,-0.215% (inactive)
same,"p53-positive nuclei, normalised",[2]; [5],-0.0697%
O=C1NCCSc2c1sc1ccc(O)cc21,"nuclei count, normalised",[1]; [6],111%
same,"nuclei count, normalised",[1]; [7],108%
same,"nuclei count, normalised",[1]; [8],101%
same,"nuclei count, normalised",[1]; [9],56.1%
same,"nuclei count, normalised",[1]; [10],110%
same,"nuclei count, normalised",[1]; [11],113%
same,"nuclei count, normalised",[1]; [12],113%
same,"nuclei count, normalised",[1]; [13],36.9%
same,"p53-positive nuclei, normalised",[2]; [14],-0.0208% (inactive)
same,"p53-positive nuclei, normalised",[2]; [15],-0.288% (inactive)
same,"p53-positive nuclei, normalised",[2]; [16],0.37% (inactive)
same,"p53-positive nuclei, normalised",[2]; [17],60.9% (active)
same,"p53-positive nuclei, normalised",[2]; [18],0.0309%
same,"p53-positive nuclei, normalised",[2]; [19],-0.0893%
same,"p53-positive nuclei, normalised",[2]; [20],0.2%
same,"p53-positive nuclei, normalised",[2]; [21],4.05%
O=C1NCCCc2c1oc1ccc(O)cc21,"nuclei count, normalised",[1]; [22],99.3%
same,"nuclei count, normalised",[1]; [23],92.2%
same,"nuclei count, normalised",[1]; [24],96.6%
same,"nuclei count, normalised",[1]; [9],89.4%
same,"nuclei count, normalised",[1]; [25],104%
same,"nuclei count, normalised",[1]; [26],99.1%
same,"nuclei count, normalised",[1]; [27],99.6%
same,"nuclei count, normalised",[1]; [13],98.7%
same,"p53-positive nuclei, normalised",[2]; [28],-0.0796% (inactive)
same,"p53-positive nuclei, normalised",[2]; [29],-0.0299% (inactive)
same,"p53-positive nuclei, normalised",[2]; [30],0.259% (inactive)
same,"p53-positive nuclei, normalised",[2]; [17],0.273% (inactive)
same,"p53-positive nuclei, normalised",[2]; [31],-0.0621%
same,"p53-positive nuclei, normalised",[2]; [32],-0.105%
same,"p53-positive nuclei, normalised",[2]; [33],0.32%
same,"p53-positive nuclei, normalised",[2]; [21],0.126%
CCCCCCCCCCCCCCCCOC[C@H](CO)OC(C)=O,"nuclei count, normalised",[1]; [3],97.1%
same,"nuclei count, normalised",[1]; [4],102%
same,"p53-positive nuclei, normalised",[2]; concentration not given here,-0.0599% (inactive)
same,"p53-positive nuclei, normalised",[2]; [5],0.0467%
COc1ccc2nc3ccc(OC)cc3c(SCCCN)c2c1,"nuclei count, normalised",[1]; [22],111%
same,"nuclei count, normalised",[1]; [23],114%
same,"nuclei count, normalised",[1]; [24],103%
same,"nuclei count, normalised",[1]; [9],81.6%
same,"nuclei count, normalised",[1]; [25],119%
same,"nuclei count, normalised",[1]; [26],115%
same,"nuclei count, normalised",[1]; [27],109%
same,"nuclei count, normalised",[1]; [13],90.5%
same,"p53-positive nuclei, normalised",[2]; [28],-0.0602% (inactive)
same,"p53-positive nuclei, normalised",[2]; [29],-0.0191% (inactive)
same,"p53-positive nuclei, normalised",[2]; [30],-0.0521% (inactive)
same,"p53-positive nuclei, normalised",[2]; [17],0.61% (inactive)
same,"p53-positive nuclei, normalised",[2]; [31],-0.00591%
same,"p53-positive nuclei, normalised",[2]; [32],-0.136%
same,"p53-positive nuclei, normalised",[2]; [33],0.00172%
same,"p53-positive nuclei, normalised",[2]; [21],0.819%
CC(C)C(C(=O)Nc1ccc(C(=O)NO)cc1)c1ccccc1 (centres undefined),"nuclei count, normalised",[1]; [34],45.5%
same,"nuclei count, normalised",[1]; [35],32%
same,"p53-positive nuclei, normalised",[2]; [36],48.1% (active)
same,"p53-positive nuclei, normalised",[2]; [37],50.4%
CC(=O)Nc1ccc(C(=O)Nc2ccccc2N)cc1,"nuclei count, normalised",[1]; [34],92.6%
same,"nuclei count, normalised",[1]; [35],89.8%
same,"p53-positive nuclei, normalised",[2]; [36],0.127% (inactive)
same,"p53-positive nuclei, normalised",[2]; [37],-0.311%
CC(C)[C@H](C(=O)Nc1ccc(C(=O)NO)cc1)c1ccccc1,"nuclei count, normalised",[1]; [3],80%
same,"nuclei count, normalised",[1]; [4],65.6%
same,"p53-positive nuclei, normalised",[2]; concentration not given here,9.18% (inactive)
same,"p53-positive nuclei, normalised",[2]; [5],17.4%
COc1ccc(F)cc1-c1cnn(CC(=O)Nc2cc(C)nn2C)c1,"nuclei count, normalised",[1]; [3],95.8%
same,"nuclei count, normalised",[1]; [4],92.9%
same,"p53-positive nuclei, normalised",[2]; concentration not given here,0.158% (inactive)
same,"p53-positive nuclei, normalised",[2]; [5],-0.0647%
CCCCC/C=C/C/C=C/CCCCCCCC(=O)O,"nuclei count, normalised",[1]; [3],108%
same,"nuclei count, normalised",[1]; [4],108%
same,"p53-positive nuclei, normalised",[2]; concentration not given here,-0.00219% (inactive)
same,"p53-positive nuclei, normalised",[2]; [5],-0.0851%
Cc1cc(OCc2nnc(SC3CCCC3)n2-c2cccnc2)ccc1-c1ccc(S(C)(=O)=O)cc1,"nuclei count, normalised",[1]; [6],107%
same,"nuclei count, normalised",[1]; [7],112%
same,"nuclei count, normalised",[1]; [8],74.2%
same,"nuclei count, normalised",[1]; [34],78.3%
same,"nuclei count, normalised",[1]; [9],53.9%
same,"nuclei count, normalised",[1]; [10],114%
same,"nuclei count, normalised",[1]; [11],110%
same,"nuclei count, normalised",[1]; [12],69.2%
same,"nuclei count, normalised",[1]; [35],66.8%
same,"nuclei count, normalised",[1]; [13],36.2%
same,"p53-positive nuclei, normalised",[2]; [14],-0.268% (inactive)
same,"p53-positive nuclei, normalised",[2]; [15],-0.012% (inactive)
same,"p53-positive nuclei, normalised",[2]; [16],2.41% (inactive)
same,"p53-positive nuclei, normalised",[2]; [36],3.08% (inactive)
same,"p53-positive nuclei, normalised",[2]; [17],57.1% (active)
same,"p53-positive nuclei, normalised",[2]; [18],-0.152%
same,"p53-positive nuclei, normalised",[2]; [19],-0.153%
same,"p53-positive nuclei, normalised",[2]; [20],1.05%
same,"p53-positive nuclei, normalised",[2]; [37],0.345%
same,"p53-positive nuclei, normalised",[2]; [21],46.4%
